Values without a mark were called inactive. Entries that show only a call come without a potency. For some assays here: Potency and affinity values are given separately. Calls of active or inactive are those of the source. Unless noted, how the calls were made is not given here.
What was measured:
[1] = antimalarial activity against Dd2 strain (AID 2302;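 active means growth inhibition above 50% at the single 2 µM test dose, taken to imply half-maximal potency below 2 µM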); details: P. falciparum Dd2 in RBCs, LDH growth readout, 72 h; at 2 µM; hits give high values
[2] = human hepatoma cell viability loss – ATP luminescence, cytotoxicity control for P. falciparum antimalarial project, primary screen (AID 2303;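 active means inhibition above 50%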); details: HepG2 viability, 24-48 h, at 10 µM, hits give high values
[3] = molecular target: L-lactate dehydrogenase (Plasmodium falciparum (isolate CDC / Honduras)) (UniProt Q27743); assay: PfLDH activity inhibition – cell lysate, 3D7 strain, counter-screen for P. falciparum growth inhibition project (AID 2304); details: P. falciparum 3D7 crude extract, LDH APAD/NBT absorbance; at 2 µM; hits give high values
L-lactate dehydrogenase (Plasmodium falciparum (isolate CDC / Honduras)), sequence (Q27743 whole entry, looked up): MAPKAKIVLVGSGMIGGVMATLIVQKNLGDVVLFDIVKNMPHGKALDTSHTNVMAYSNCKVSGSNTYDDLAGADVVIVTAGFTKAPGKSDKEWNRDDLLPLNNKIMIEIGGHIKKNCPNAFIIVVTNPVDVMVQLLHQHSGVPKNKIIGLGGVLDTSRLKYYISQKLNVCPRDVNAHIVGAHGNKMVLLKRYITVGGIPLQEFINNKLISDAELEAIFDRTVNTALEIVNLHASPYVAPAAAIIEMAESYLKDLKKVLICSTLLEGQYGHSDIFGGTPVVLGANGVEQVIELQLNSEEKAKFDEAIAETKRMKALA

[4] = inhibition of 3D7 malaria parasite growth – strain 3D7 (AID 2306); details: P. falciparum 3D7 erythrocytic growth, LDH absorbance, 72 h; at 2 µM; hits give high values
[5] = molecular target: Calcium-dependent protein kinase 1 (Plasmodium falciparum (isolate 3D7)) (UniProt P62344); assay: PfCDPK1 kinase inhibitors, biochemical, TCAMS library (AID 1159585; cut-off not given, nearly all actives have IC50 up to about 0.98 µM;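 further: inhibitors leave more ATP so luminescence rises with inhibition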); details: recombinant PfCDPK1, Kinase-Glo ATP depletion luminescence
Calcium-dependent protein kinase 1 (Plasmodium falciparum (isolate 3D7)), sequence (P62344 whole entry, looked up): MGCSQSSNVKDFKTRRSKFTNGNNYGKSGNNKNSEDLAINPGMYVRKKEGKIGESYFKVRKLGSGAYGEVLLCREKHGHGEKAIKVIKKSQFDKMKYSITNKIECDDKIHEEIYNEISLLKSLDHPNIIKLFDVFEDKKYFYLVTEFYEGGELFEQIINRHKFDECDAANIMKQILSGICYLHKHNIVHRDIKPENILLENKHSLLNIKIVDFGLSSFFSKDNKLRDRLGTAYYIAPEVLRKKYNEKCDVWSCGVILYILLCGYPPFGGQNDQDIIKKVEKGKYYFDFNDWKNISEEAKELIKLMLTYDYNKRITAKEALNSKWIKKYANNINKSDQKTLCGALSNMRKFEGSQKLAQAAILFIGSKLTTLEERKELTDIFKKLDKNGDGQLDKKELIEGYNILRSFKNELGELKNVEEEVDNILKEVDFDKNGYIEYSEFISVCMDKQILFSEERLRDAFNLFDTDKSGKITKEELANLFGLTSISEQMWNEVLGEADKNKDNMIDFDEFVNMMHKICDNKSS

[6] = molecular target: Plasmodium falciparum protein kinase 6 (PK6, PF3D7_1337100) (UniProt Q8IDW1); assay: PfPK6 kinase inhibitors, biochemical, TCAMS library (AID 1159586); details: recombinant PfPK6, Kinase-Glo ATP depletion luminescence
Plasmodium falciparum protein kinase 6 (PK6, PF3D7_1337100), sequence (Q8IDW1 1-305): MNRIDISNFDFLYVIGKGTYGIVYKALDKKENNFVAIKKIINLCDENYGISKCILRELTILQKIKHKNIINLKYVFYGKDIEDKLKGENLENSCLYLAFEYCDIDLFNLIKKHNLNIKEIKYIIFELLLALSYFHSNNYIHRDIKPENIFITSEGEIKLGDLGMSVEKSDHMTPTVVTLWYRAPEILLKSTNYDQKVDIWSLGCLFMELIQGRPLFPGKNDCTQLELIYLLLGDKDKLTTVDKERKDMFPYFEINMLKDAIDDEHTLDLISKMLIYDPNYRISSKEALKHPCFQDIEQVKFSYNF

[7] = molecular target: Protein kinase 7 (PK7), Plasmodium falciparum 3D7 (PF3D7_0213400) (UniProt Q7YTF7); assay: inhibition of Plasmodium PK7 catalytic activity – biochemical, TCAMS antimalarial set, Kinase-Glo luminescence (AID 1159587); details: recombinant PfPK7, Kinase-Glo ATP depletion luminescence
Protein kinase 7 (PK7), Plasmodium falciparum 3D7 (PF3D7_0213400), sequence (Q7YTF7 1-343): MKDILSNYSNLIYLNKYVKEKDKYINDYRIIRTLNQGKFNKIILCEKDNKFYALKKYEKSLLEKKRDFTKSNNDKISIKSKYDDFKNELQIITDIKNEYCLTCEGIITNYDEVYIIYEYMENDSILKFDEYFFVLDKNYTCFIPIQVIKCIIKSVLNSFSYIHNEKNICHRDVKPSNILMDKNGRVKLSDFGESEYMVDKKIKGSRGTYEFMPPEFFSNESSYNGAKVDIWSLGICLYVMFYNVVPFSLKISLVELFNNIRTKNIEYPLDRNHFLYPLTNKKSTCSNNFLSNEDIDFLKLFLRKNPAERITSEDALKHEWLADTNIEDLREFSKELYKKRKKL

[8] = molecular target: Calcium-dependent protein kinase 4 (Plasmodium falciparum (isolate 3D7)) (UniProt Q8IBS5); assay: PfCDPK4 kinase inhibitors, biochemical, TCAMS library (AID 1159588; cut-off not given, nearly all actives have IC50 up to about 0.91 µM); details: recombinant PfCDPK4, Kinase-Glo ATP depletion luminescence
Calcium-dependent protein kinase 4 (Plasmodium falciparum (isolate 3D7)), sequence (Q8IBS5 whole entry, looked up): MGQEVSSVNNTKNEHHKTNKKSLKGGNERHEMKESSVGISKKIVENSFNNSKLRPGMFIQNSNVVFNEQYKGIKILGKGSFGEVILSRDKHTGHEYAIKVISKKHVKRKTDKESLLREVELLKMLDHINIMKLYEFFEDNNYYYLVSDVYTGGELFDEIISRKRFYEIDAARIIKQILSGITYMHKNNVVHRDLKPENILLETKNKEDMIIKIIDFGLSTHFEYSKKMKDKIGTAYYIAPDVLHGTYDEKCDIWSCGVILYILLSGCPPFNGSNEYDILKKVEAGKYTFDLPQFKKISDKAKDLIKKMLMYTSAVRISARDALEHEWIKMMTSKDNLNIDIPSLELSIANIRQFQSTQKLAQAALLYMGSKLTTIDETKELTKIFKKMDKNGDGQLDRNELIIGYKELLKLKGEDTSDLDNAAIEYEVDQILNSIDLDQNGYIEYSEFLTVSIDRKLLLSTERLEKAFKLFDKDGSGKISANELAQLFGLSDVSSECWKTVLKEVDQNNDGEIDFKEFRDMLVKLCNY

Compound	growth inhibition [1]	inhibition [2]	inhibition [3]	growth inhibition [4]	outcome [5]	outcome [6]	outcome [7]	outcome [8]
O=C(Nc1ccc(I)cc1)N1CCc2sccc2C1CN1CCCCC1 (stereo not given)	0%	33%	6%	90% (active)	inactive	inactive	inactive	inactive
COc1ccc2nccc(N(C)CC3(O)CCN(CCc4ccc5c(c4)NC(=O)CS5)CC3)c2n1	67% (active)	10%	1%	91% (active)	inactive	inactive	inactive	inactive
Cc1cccc(C(=O)Nc2ccnc(N(C)CCCN(C)Cc3cccc(O)c3)c2)c1	71% (active)	27%	-3%	94% (active)	inactive	inactive	inactive	inactive
CN(C)CCCOc1c(C(C)(C)C)cc(-c2cc(C(C)(C)C)c(OCCCN(C)C)c(C(C)(C)C)c2)cc1C(C)(C)C	99% (active)	25%	0%	100% (active)	inactive	inactive	inactive	inactive
C=CCC(C(=O)Nc1ccnc2ccc(OC)cc12)C1CCN(CCCCCCC)CC1 (stereo not given)	84% (active)	20%	-7%	86% (active)	inactive	inactive	inactive	inactive
Cc1cccc2[nH]c(-c3cccc(-c4cccc(C(=O)NCc5nccn5C)c4)c3)nc12	50% (active)	22%	8%	99% (active)	inactive	inactive	inactive	inactive
CCC1CCc2cc(N)cc(-c3nc4c(c(C)nn4CC)c(=O)[nH]3)c2O1 (stereo not given)	42%	-3%	-4%	86% (active)	inactive	inactive	inactive	inactive
Cc1cc2nc(-c3cccc(C(=O)NC4CCN(Cc5ccccc5)CC4)c3)[nH]c2cc1C	13%	32%	2%	101% (active)	inactive	inactive	inactive	inactive
COCCSc1nc2scc(C)c2c(=O)n1Cc1cccc(OC)c1	33%	0%	-8%	92% (active)	inactive	inactive	inactive	inactive
O=C(N[C@@H](CC1CCCCC1)C(=O)NCc1cccc2ccccc12)c1ccc(O)c(-c2ccc(Cl)c(Cl)c2)c1	99% (active)	-9%	2%	97% (active)	inactive	inactive	inactive	inactive
CC(C)c1cc2c(ccc3nc(N)nc(N)c32)[nH]1	4%	49%	2%	93% (active)	inactive	inactive	inactive	inactive
CN(C)CCCNCc1ccc(-c2ccc(CNCCOc3ccccc3)cc2)cc1	53% (active)	27%	0%	100% (active)	inactive	inactive	inactive	inactive
COc1cc(CNCCCNc2nc3ncccc3[nH]2)c2[nH]cc(Br)c2c1	3%	12%	8%	92% (active)	inactive	inactive	inactive	inactive
CC(C)CNCc1cccc(-c2cccc(CN(CCCN3CCN(C)CC3)C(=O)/C=C/c3ccccc3)c2)c1	88% (active)	44%	7%	90% (active)	inactive	inactive	inactive	inactive
COc1ccc(CNC2CCN(C)CC2)cc1-c1ccc(S(=O)(=O)NC2CCC2)cc1	76% (active)	58% (active)	1%	98% (active)	inactive	inactive	inactive	inactive
CCc1ccc(CN2CCC(C(=O)Nc3ccc(-c4nc5ccccc5[nH]4)cc3)CC2)o1	94% (active)	29%	-4%	99% (active)	inactive	inactive	inactive	inactive
CON(CCCN(C)C)C(=N)N	-4%	3%	1%	92% (active)	inactive	inactive	inactive	inactive
c1ccc(-c2ccc(-c3nc4ccccc4[nH]3)cc2)cc1	83% (active)	10%	-5%	93% (active)	inactive	inactive	inactive	inactive
O=C(Nc1ccnc2ccccc12)NC1CCN(CCc2ccccc2)CC1	43%	7%	-3%	100% (active)	inactive	inactive	inactive	inactive
CC(=O)OC[C@H]1O[C@@H](C#Cc2ccccc2)[C@H](OC(C)=O)[C@@H](OC(C)=O)[C@@H]1OC(C)=O	90% (active)	5%	0%	95% (active)	inactive	inactive	inactive	inactive

Compound	growth inhibition [1]	inhibition [2]	inhibition [3]	growth inhibition [4]	outcome [5]	outcome [6]	outcome [7]	outcome [8]
CN1CCc2ccc(NC(=O)Nc3cccc(C(=O)c4ccccc4)c3)cc2C1	16%	11%	-1%	83% (active)	inactive	inactive	inactive	inactive
O=C(Nc1cccc(CN2CCCN(Cc3ncc[nH]3)CC2)c1)c1ccc(Cl)c(Cl)c1	16%	8%	1%	100% (active)	inactive	inactive	inactive	inactive
Nc1c(C(=O)NCCCCN2CCN(c3nsc4ccccc34)CC2)sc2ccccc12	-6%	26%	-5%	86% (active)	inactive	inactive	inactive	inactive
O=C(Nc1ccc(S(=O)(=O)N2CCCC2)cc1)c1cc(-c2cccnc2)nc2ccc(Cl)cc12	95% (active)	4%	-6%	97% (active)	inactive	inactive	inactive	inactive
COc1ccc(N2C(N)=NC(N)=NC2(C)C)cc1	29%	0%	4%	94% (active)	inactive	inactive	inactive	inactive
Nc1cccc(CNCc2ccc(-c3cccc(-c4nc5ccccc5[nH]4)c3)cc2)c1	78% (active)	12%	6%	103% (active)	inactive	inactive	inactive	inactive
CCC(=O)N(c1ccccc1)C1CCN(CCCC(NC(=O)Nc2cc(C(F)(F)F)cc(C(F)(F)F)c2)c2ccc(Cl)c(Cl)c2)CC1 (stereo not given)	18%	29%	-5%	99% (active)	inactive	inactive	inactive	inactive
Cc1ccc(Nc2nc(NN=Cc3ccc(-c4ccc([N+](=O)[O-])cc4)o3)nc(N3CCOCC3)n2)cc1Cl	47%	12%	-1%	95% (active)	inactive	inactive	inactive	inactive
COc1cccc(C(=O)Nc2ccc(Oc3ccc(Cl)cc3)cc2)c1	-2%	33%	-5%	92% (active)	inactive	inactive	inactive	inactive
Cc1cc(N[C@@H](Cc2ccccc2)C(=O)NCc2cccc(F)c2)nc(NCc2ccccc2C)n1	75% (active)	6%	0%	100% (active)	inactive	inactive	inactive	inactive
c1csc(-c2nc(NCC3CCCO3)ncc2-c2ccsc2)n1 (stereo not given)	83% (active)	-4%	1%	89% (active)	inactive	inactive	inactive	inactive
CC(C)(C)c1ccc(CNC(=O)c2cc(CNC3CCC(N)CC3)ccc2O)cc1 (stereo not given)	1%	1%	0%	94% (active)	inactive	inactive	inactive	inactive
Cc1ccc(NC(=O)c2cn(-c3ccccc3)nc2-c2ccc(F)cc2)cc1[N+](=O)[O-]	38%	6%	8%	92% (active)	inactive	inactive	inactive	inactive
O=C(Nc1cccc(F)c1)c1ccc(C(=O)NC2CCN(CC3CCCCC3)C2)cc1 (stereo not given)	15%	16%	-3%	96% (active)	inactive	inactive	inactive	inactive
CC1=C(C(=O)OCCOCc2ccccc2)C(c2ccccc2C(F)(F)F)C(C(=O)OCCOCc2ccccc2)=C(C)N1	87% (active)	-7%	3%	89% (active)	inactive	inactive	inactive	inactive
C=CCNS(=O)(=O)c1ccc(NC(=O)C(C)Oc2ccc([N+](=O)[O-])cc2)cc1 (stereo not given)	100% (active)	14%	-3%	101% (active)	inactive	inactive	inactive	inactive
CCc1ccccc1OCCCON1C(N)=NC(N)=NC1(C)C	97% (active)	77% (active)	-2%	95% (active)	inactive	inactive	inactive	inactive
N=c1n(Cc2ccccc2)c2ccccc2n1CC(O)c1ccc(Cl)c(Cl)c1 (stereo not given)	98% (active)	40%	4%	95% (active)	inactive	inactive	inactive	inactive
Cc1ccccc1C1CCN(C2CCC(NC(=O)/C=C/c3cccc(Cl)c3Cl)CC2)CC1 (stereo not given)	23%	74% (active)	2%	94% (active)	inactive	inactive	inactive	inactive
Cc1noc(C)c1-c1ccc2c(Nc3ccccc3N3CCOCC3)c(C(=O)NCc3ccccc3)cnc2c1	6%	23%	-2%	91% (active)	inactive	inactive	inactive	inactive
